# Test results taken from PubChem BioAssay (NCI).
# About 83,000 compounds went through this panel and 20% of them were active in at least one assay; those are over-represented in the sample as a whole.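 Step 1: grow cells in 96-well plates. Step 2: add test compound at a single concentration. Step 3: incubate 48 h. Step 4: record percent growth.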 Unmarked numbers belong to inactive results. Calls of active or inactive are those of the source. Rule for the calls: active = growth percent below 10; inactive = the rest.
# Legend:
# Experiment in all cases: NCI-60 one-dose screen, 48 h (100 = growth as untreated, 0 = no growth, -100 = all killed)
# Details in all cases: 10 µM
# [1] = system: SR leukemia
# [2] = system: RPMI-8226 leukemia
# [3] = system: OVCAR-8 ovarian
# [4] = system: OVCAR-5 ovarian
# [5] = system: OVCAR-4 ovarian
# [6] = system: SK-OV-3 ovarian
# [7] = system: IGROV1 ovarian
# [8] = system: HS 578T breast
# [9] = system: NCI/ADR-RES ovarian
# [10] = system: OVCAR-3 ovarian
SMILES,growth [1],growth [2],growth [3],growth [4],growth [5],growth [6],growth [7],growth [8],growth [9],growth [10]
CC(C)(C)c1ccc(S(=O)(=O)N[C@H]2CC[C@H]3[C@@H]4CCc5cc(O)c([N+](=O)[O-])cc5[C@H]4CC[C@]23C)cc1,63.5%,67.3%,59.6%,95.9%,10.3%,47.7%,78.1%,61.6%,69.1%,–
COc1cccc(CNc2cccc3cn[nH]c23)c1O,103%,100%,96.5%,106%,80.7%,101%,88.8%,–,105%,100%
CC(C)=CCC/C(C)=C/CC/C(C)=C/CC/C=C(\C)CC/C=C(\C)CCC(=O)Nc1ccn(C2OC(CO)C(O)C2(F)F)c(=O)n1 (centres undefined),-16.1% (active),32.1%,19.2%,74.6%,39.9%,31%,40%,42.5%,38.8%,–
O=C(CSc1nnc(-c2ccc(Cl)cc2)o1)Nc1ccc(C(=O)/C=C/c2ccc(Cl)cc2)cc1,98.3%,92.5%,100%,110%,89.3%,90.6%,108%,95.9%,96.4%,–
NC(N)=N/N=C(\c1ccccc1)C(O)c1ccccc1 (centres undefined),95.9%,94.5%,105%,112%,105%,94.2%,100%,–,111%,111%
Cc1cc(CC(C)CC(C)(C)C)n(O)c(=O)c1 (centres undefined) (tested in a mixture with another compound),2.72% (active),39.8%,20%,41.4%,22.4%,57.6%,9.36% (active),–,0.595% (active),24.2%
C1CN(CC2CCC(CN3CCOCC3)O2)CCO1 (centres undefined),61.7%,92.3%,104%,109%,107%,90.2%,108%,–,101%,112%
O=[N+]([O-])c1ccc(/C(=C/c2ccccc2)[n+]2ccccc2)cc1,102%,98.3%,97%,98%,100%,119%,109%,–,116%,127%
COc1cc2c(cc1OC)C(C(CCCCCC(CCC(C)C)C1NCCc3cc(OC)c(OC)cc31)CCC(C)C)NCC2 (centres undefined),12.1%,-57.1% (active),-89.3% (active),-100% (active),-100% (active),-99.5% (active),–,-41% (active),-95.9% (active),-99.9% (active)
COc1cc(-c2ccc(N=Nc3ccc4c(S(=O)(=O)O)ccc(N)c4c3O)c(OC)c2)ccc1N=Nc1ccc2c(S(=O)(=O)O)ccc(N)c2c1O,146%,115%,99.6%,111%,98.4%,91.4%,–,124%,109%,109%
CCOC(=O)C1=CSC2=NC3=C(CCC/C3=C\c3ccc(Cl)cc3)C(c3ccc(Cl)cc3)N12 (centres undefined),89.6%,6.15% (active),93.7%,103%,94.7%,94.7%,109%,91.9%,98.1%,–
COc1ccc2nc3cc(Cl)ccc3c(N)c2c1,-39.1% (active),-1.72% (active),-44.4% (active),-91.8% (active),-98% (active),-97.7% (active),-33% (active),–,-97.2% (active),-93.7% (active)
CCNCC(=O)Nc1ccc(C(=O)OCC)cc1,82.3%,104%,103%,103%,102%,99.8%,99.3%,97.4%,103%,–
CCOC(=O)N/N=C/c1ccc(OC)c(OC)c1,105%,102%,102%,112%,110%,114%,110%,–,116%,128%
CCN1CCN(CCC(=O)Nc2cccc(-n3cc(-c4ccncc4)c(-c4ccc(Cl)c(OC)c4)n3)c2)CC1,-12.3% (active),-38.8% (active),24.2%,37.6%,43.1%,39.2%,47.2%,13.1%,15.2%,–
CN(C)CCOc1ccc(-c2nc3sccn3c2-c2ccnc(S(C)(=O)=O)n2)cc1,109%,89.6%,106%,107%,95.9%,88.6%,115%,–,102%,115%
Cc1nn(-c2ccc(-c3ccc(OC(F)(F)F)cc3)cc2)c2nc(Cc3ccccc3)nc(N)c12,41.8%,92.1%,33%,57.6%,4.27% (active),56.9%,47.3%,55.5%,40.5%,–
CCCCC1(O)CCCCC1,92.6%,101%,104%,112%,115%,112%,114%,–,107%,106%
O=c1oc2c(cc1-c1ccc(F)cc1)C(O)Oc1ccccc1-2 (centres undefined),58.1%,90.8%,100%,96.2%,90.6%,105%,–,16.6%,54.5%,80.4%
Cc1ccc(C)c(COc2cc(NC(=O)c3ccc4c(c3)OCO4)ccc2N(C)S(C)(=O)=O)c1,13.2%,24.9%,24.9%,30.7%,29.7%,-21% (active),–,-32.9% (active),-5.26% (active),-20.6% (active)
CC(C)(C)OC(=O)CC(S(=O)(=O)c1ccccc1)S(=O)(=O)c1ccccc1,77.9%,99.3%,101%,98.8%,107%,101%,114%,102%,107%,–
COc1ccc(/C=C2\CCCC3=C2N=C2SC(C)=CN2C3c2ccc(OC)cc2)cc1 (centres undefined),100%,71.2%,95.2%,105%,97%,101%,111%,–,96.3%,102%
CS(=O)(=O)c1nccc(-c2c(-c3ccc(OCCc4ccccc4)cc3)nc3sccn23)n1,88.5%,94.8%,98%,94.7%,67.8%,101%,110%,–,98.3%,–
COc1ccc2c(c1)C(=O)/C(=C/c1cccc(OCC(=O)c3ccc([N+](=O)[O-])cc3)c1)CO2,-64.1% (active),-50.5% (active),2.15% (active),57.3%,74%,90.7%,–,-26.8% (active),-29.2% (active),58.4%
O=C(COc1cccc(/C=C2\CSc3ccccc3C2=O)c1)c1ccc(Cl)cc1,-60.7% (active),-64.5% (active),-4.69% (active),19.5%,80.9%,104%,–,-25.5% (active),7.16% (active),57.5%
CC(C)c1ccc(C(C)C(=O)N(CC2=C(C(C)c3ccccn3)c3ccccc3C2)C(C)C)cc1 (centres undefined),24.2%,14.6%,46.6%,64.7%,30.2%,–,–,47.4%,24.2%,29.7%
CC1C(=NC(=O)c2cnccn2)C(C)C(c2ccc(Cl)cc2)NC1c1ccncc1 (centres undefined),126%,69.1%,88.3%,103%,122%,94.4%,–,125%,90.3%,113%
O=C(CCl)Oc1ccc(OC(=O)CCl)cc1,68.7%,25.7%,88.8%,111%,91.3%,–,93.1%,82.4%,79.4%,77.6%
Cc1c[nH]c(=O)n(Cc2nnc(CCC(=O)c3nc4ccccc4[nH]3)o2)c1=O,4.57% (active),17.2%,21%,13.8%,–,-7.95% (active),47.8%,10.2%,90.7%,-14.8% (active)
